# Test results taken from the supplement of paper PMC8728848.
# This is one part of a sample in which the strongest signals are shown more often than they occur.
# Assays:
# Experiment in all cases: glycan array binding signal (z-score within array); higher = stronger binding
# Details in all cases: glycan notation: IUPAC condensed, linker removed
# [1] = biological target: Fuc(a1-2)Gal(b1-4)GlcNAc(b1-2)Man(a1-3)[Fuc(a1-2)Gal(b1-4)GlcNAc(b1-2)Man(a1-6)]Man(b1-4)GlcNAc(b1-4)GlcNAc
# How it was run: (§1)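 Arrays were curated from the Consortium for Functional Glycomics database, 3228 in total, and kept only where the protein sequence was available. Binding is expressed as a within-array Z-score. This score was averaged across arrays of the same protein sequence at different concentrations or buffers and across linkers, and negative values can be read as non-binding.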
# [2] = biological target: Fuc(a1-2)Gal6S(b1-4)Glc6S
# How it was run: as §1
# [3] = biological target: Fuc(a1-2)[Gal(a1-4)]Gal(b1-4)GlcNAc
# How it was run: as §1
# [4] = biological target: Fuc(a1-3)[Gal3S(b1-4)]Glc6S
# How it was run: as §1
# [5] = biological target: Fuc(a1-3)[Gal3S(b1-4)]GlcNAc6S
# How it was run: as §1
# [6] = biological target: Fuc(a1-3)[GalNAc(b1-4)]GlcNAc
# How it was run: as §1
# [7] = biological target: Fuc(a1-4)GlcNAc
# How it was run: as §1
# [8] = biological target: Gal(a1-3)Gal(b1-4)[Fuc(a1-3)]GlcNAc
# How it was run: as §1
# [9] = biological target: Gal(b1-3)Gal
# How it was run: as §1
# [10] = biological target: Gal(b1-3)GalNAc(b1-4)Gal(b1-4)Glc
# How it was run: as §1
# [11] = biological target: Gal(b1-3)GlcNAc(b1-2)Man(a1-3)[Gal(b1-3)GlcNAc(b1-2)Man(a1-6)]Man(b1-4)GlcNAc(b1-4)[Fuc(a1-6)]GlcNAc
# How it was run: as §1
# [12] = biological target: Gal(b1-3)GlcNAc(b1-3)Gal(b1-4)Glc
# How it was run: as §1
# [13] = biological target: Gal(b1-3)[Fuc(a1-4)]GlcNAc(b1-3)Gal(b1-4)GlcNAc
# How it was run: as §1
# [14] = biological target: Gal(b1-4)GalNAc(a1-3)[Fuc(a1-2)]Gal(b1-4)GlcNAc
# How it was run: as §1
# [15] = biological target: Gal(b1-4)GlcNAc(b1-6)Gal(b1-4)GlcNAc
# How it was run: as §1
# [16] = biological target: Gal3S(b1-3)GlcNAc
# How it was run: as §1
# [17] = biological target: Gal3S(b1-4)Glc6S
# How it was run: as §1
# [18] = biological target: Gal3S(b1-4)[Fuc(a1-3)]Glc
# How it was run: as §1
# [19] = biological target: Gal3S4S(b1-4)GlcNAc
# How it was run: as §1
# [20] = biological target: Gal3S6S(b1-4)GlcNAc6S
# How it was run: as §1
# [21] = biological target: Glc(a1-4)Glc
# How it was run: as §1
# [22] = biological target: Glc(a1-6)Glc(a1-6)Glc
# How it was run: as §1
# [23] = biological target: GlcA(b1-3)Gal
# How it was run: as §1
# [24] = biological target: GlcNAc(b1-3)Gal(b1-4)GlcNAc(b1-3)Gal(b1-4)GlcNAc
# How it was run: as §1
# [25] = biological target: GlcNAc(b1-4)GlcNAc
# How it was run: as §1
# [26] = biological target: GlcNAc(b1-4)GlcNAc(b1-4)GlcNAc
# How it was run: as §1
# [27] = biological target: GlcNAc(b1-6)Gal(b1-4)GlcNAc
# How it was run: as §1
# [28] = biological target: Man(a1-2)Man(a1-2)Man(a1-6)[Man(a1-3)]Man
# How it was run: as §1
# [29] = biological target: Neu5Ac(a2-3)Gal(b1-3)GalNAc
# How it was run: as §1
# [30] = biological target: Neu5Ac(a2-3)Gal(b1-3)GalNAc(b1-4)[Neu5Ac(a2-3)]Gal(b1-4)Glc
# How it was run: as §1
# [31] = biological target: Neu5Ac(a2-3)Gal(b1-3)GalNAc6S
# How it was run: as §1
# [32] = biological target: Neu5Ac(a2-3)Gal(b1-3)GlcNAc
# How it was run: as §1
# [33] = biological target: Neu5Ac(a2-3)Gal(b1-3)[Fuc(a1-4)]GlcNAc(b1-3)Gal(b1-3)[Fuc(a1-4)]GlcNAc
# How it was run: as §1
# [34] = biological target: Neu5Ac(a2-3)Gal(b1-4)GlcNAc(b1-2)Man(a1-3)[Neu5Ac(a2-6)Gal(b1-4)GlcNAc(b1-2)Man(a1-6)]Man(b1-4)GlcNAc(b1-4)GlcNAc
# How it was run: as §1
# [35] = biological target: Neu5Ac(a2-6)Gal(b1-4)Glc
# How it was run: as §1
# [36] = biological target: Neu5Ac(a2-6)Gal(b1-4)GlcNAc(b1-2)Man(a1-3)[GlcNAc(b1-2)Man(b1-4)GlcNAc(b1-2)Man(a1-6)]Man(b1-4)GlcNAc(b1-4)GlcNAc
# How it was run: as §1
# [37] = biological target: Neu5Ac(a2-6)Gal(b1-4)GlcNAc(b1-2)Man(a1-3)[Man(a1-6)]Man(b1-4)GlcNAc(b1-4)GlcNAc
# How it was run: as §1
# [38] = biological target: Neu5Ac(a2-6)Gal(b1-4)GlcNAc(b1-3)Gal(b1-4)GlcNAc
# How it was run: as §1
# [39] = biological target: Neu5Ac(a2-8)Neu5Ac(a2-3)[GalNAc(b1-4)]Gal(b1-4)Glc
# How it was run: as §1
# [40] = biological target: Neu5Gc(a2-3)Gal(b1-4)Glc
# How it was run: as §1
binder,measurement,setting,value
"GIINTLQKYYCRVRGGRCAVLSCLPKEEQIGKCSTRGRKCCRRKK [Beta-Defensin 3 (Homo sapiens), P81534]",glycan array binding signal (z-score),[1],-0.692
same,glycan array binding signal (z-score),[2],5.67
same,glycan array binding signal (z-score),[3],-0.449
same,glycan array binding signal (z-score),[4],3.57
same,glycan array binding signal (z-score),[5],8.21
same,glycan array binding signal (z-score),[6],-0.467
same,glycan array binding signal (z-score),[7],-0.369
same,glycan array binding signal (z-score),[8],-0.233
same,glycan array binding signal (z-score),[9],0.134
same,glycan array binding signal (z-score),[10],-0.315
same,glycan array binding signal (z-score),[11],-0.62
same,glycan array binding signal (z-score),[12],-0.348
same,glycan array binding signal (z-score),[13],-0.493
same,glycan array binding signal (z-score),[14],-0.395
same,glycan array binding signal (z-score),[15],-0.485
same,glycan array binding signal (z-score),[16],0.98
same,glycan array binding signal (z-score),[17],4.37
same,glycan array binding signal (z-score),[18],0.062
same,glycan array binding signal (z-score),[19],4.31
same,glycan array binding signal (z-score),[20],3.11
same,glycan array binding signal (z-score),[21],0.053
same,glycan array binding signal (z-score),[22],-0.18
same,glycan array binding signal (z-score),[23],1.72
same,glycan array binding signal (z-score),[24],-0.356
same,glycan array binding signal (z-score),[25],-0.569
same,glycan array binding signal (z-score),[26],-0.463
same,glycan array binding signal (z-score),[27],-0.369
same,glycan array binding signal (z-score),[28],-0.442
same,glycan array binding signal (z-score),[29],-0.221
same,glycan array binding signal (z-score),[30],-0.555
same,glycan array binding signal (z-score),[31],1.18
same,glycan array binding signal (z-score),[32],-0.304
same,glycan array binding signal (z-score),[33],-0.364
same,glycan array binding signal (z-score),[34],-0.484
same,glycan array binding signal (z-score),[35],-0.294
same,glycan array binding signal (z-score),[36],-0.583
same,glycan array binding signal (z-score),[37],-0.313
same,glycan array binding signal (z-score),[38],-0.64
same,glycan array binding signal (z-score),[39],-0.591
same,glycan array binding signal (z-score),[40],-0.025
